According to ChEMBL document CHEMBL3988442, “University of Dundee, Small-Polar-MMV Screening Library” (2021):
For some of these results: Entries with a potency or affinity are not part of this list.

Assays:
Parameters in all cases: scale not given: direction of the effect not stated beside the values
[1] = molecular target: Protein translocase subunit SecA (Escherichia coli (strain K12)) (UniProt P10408); experiment: Assay to Identify E. coli SecA ATPase Inhibitors; format: functional; settings: 30 µM
[2] = molecular target: T1, Ubiquitin-activating enzyme e1, putative (Leishmania donovani (strain BPK282A1)) (UniProt E9BSI1); experiment: Leishmania donovani Ubiquitin Activating Enzyme (LdE1); format: functional; settings: 30 µM
T1 sequence (whole entry): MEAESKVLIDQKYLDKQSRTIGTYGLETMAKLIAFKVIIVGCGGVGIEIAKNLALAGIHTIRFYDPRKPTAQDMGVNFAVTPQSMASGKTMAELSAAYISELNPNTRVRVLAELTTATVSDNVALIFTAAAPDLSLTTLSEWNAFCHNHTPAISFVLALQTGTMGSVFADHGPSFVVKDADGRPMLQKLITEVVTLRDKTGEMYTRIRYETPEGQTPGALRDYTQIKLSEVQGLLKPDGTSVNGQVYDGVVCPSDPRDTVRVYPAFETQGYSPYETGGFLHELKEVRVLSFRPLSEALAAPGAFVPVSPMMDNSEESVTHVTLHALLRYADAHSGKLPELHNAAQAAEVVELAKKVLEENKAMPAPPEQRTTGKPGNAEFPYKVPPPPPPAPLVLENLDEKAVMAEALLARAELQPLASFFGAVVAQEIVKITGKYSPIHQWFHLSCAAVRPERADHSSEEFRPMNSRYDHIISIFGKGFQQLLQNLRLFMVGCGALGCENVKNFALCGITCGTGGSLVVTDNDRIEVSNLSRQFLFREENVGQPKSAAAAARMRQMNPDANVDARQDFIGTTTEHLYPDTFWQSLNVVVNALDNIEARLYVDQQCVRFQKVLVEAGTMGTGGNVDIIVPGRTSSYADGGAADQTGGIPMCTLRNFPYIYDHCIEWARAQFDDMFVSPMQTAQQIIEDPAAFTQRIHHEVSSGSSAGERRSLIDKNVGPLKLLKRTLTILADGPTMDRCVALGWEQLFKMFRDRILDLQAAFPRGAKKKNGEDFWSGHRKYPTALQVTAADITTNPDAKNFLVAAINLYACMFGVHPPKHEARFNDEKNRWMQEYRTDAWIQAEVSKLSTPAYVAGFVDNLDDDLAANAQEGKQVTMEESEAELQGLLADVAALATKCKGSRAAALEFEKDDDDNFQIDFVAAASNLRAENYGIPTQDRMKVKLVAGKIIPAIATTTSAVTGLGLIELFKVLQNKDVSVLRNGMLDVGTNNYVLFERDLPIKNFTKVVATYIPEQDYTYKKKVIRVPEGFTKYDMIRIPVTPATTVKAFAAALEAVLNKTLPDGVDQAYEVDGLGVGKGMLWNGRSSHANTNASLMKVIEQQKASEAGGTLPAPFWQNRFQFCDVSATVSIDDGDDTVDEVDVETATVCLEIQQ

[3] = molecular target: AMP-activated protein kinase, AMPK (Homo sapiens) (UniProt P54646+O43741+P54619+Q9UGJ0+Q9Y478+Q13131+Q9UGI9); experiment: AMP-dependent Kinase enzyme assay. An in vitro enzyme assay that detects ADP turnover that is directly proportional to AMPK activity. This uses naive AMPK that is activated during the assay with MK-8722; format: functional; settings: 30 µM
[4] = molecular target: Sialic acid-binding Ig-like lectin 9 (Homo sapiens) (UniProt Q9Y336); experiment: Hs-Siglec9 ALPHAscreen SOP 20170721; settings: 10 µM
Trypanosoma cruzi = experiment: Trypanosoma cruzi phosphomannomutase and mannose-1-phosphate guanylyltransferase assay; format: functional; settings: 10 µM
[5] = molecular target: T2, Arginase-2, mitochondrial (Homo sapiens) (UniProt P78540); experiment: in vitro enzyme assay to detect the production of urea directly proportional to the activity of Arginase II; format: functional; settings: 33.3 µM; further: in the data most compounds retested in dose-response had high values
T2 sequence (whole entry): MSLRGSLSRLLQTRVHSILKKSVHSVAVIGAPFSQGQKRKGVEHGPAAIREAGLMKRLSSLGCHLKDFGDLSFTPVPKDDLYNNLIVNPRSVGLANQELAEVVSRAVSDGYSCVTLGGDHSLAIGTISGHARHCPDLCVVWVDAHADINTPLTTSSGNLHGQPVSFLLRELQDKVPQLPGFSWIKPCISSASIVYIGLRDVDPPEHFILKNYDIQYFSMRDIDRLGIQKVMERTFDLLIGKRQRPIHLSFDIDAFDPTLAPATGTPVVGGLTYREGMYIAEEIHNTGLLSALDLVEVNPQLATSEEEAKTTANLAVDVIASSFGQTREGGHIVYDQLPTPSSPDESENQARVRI

[6] = molecular target: T3, Proteasome subunit beta (Trypanosoma cruzi) (UniProt O96673); experiment: Trypanosoma cruzi proteasome chymotrypsin-like activity (TcProtChymo) assay.; further: in the data most compounds retested in dose-response had high values; format: functional; settings: 9.37 µM
T3 sequence (whole entry): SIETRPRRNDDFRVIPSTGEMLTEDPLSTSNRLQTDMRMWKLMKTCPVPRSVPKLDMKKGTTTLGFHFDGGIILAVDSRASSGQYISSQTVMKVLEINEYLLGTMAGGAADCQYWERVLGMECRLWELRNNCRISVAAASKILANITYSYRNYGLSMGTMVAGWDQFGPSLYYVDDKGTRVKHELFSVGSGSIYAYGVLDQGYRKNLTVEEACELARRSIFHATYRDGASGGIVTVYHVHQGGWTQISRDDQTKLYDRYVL

Homo sapiens = species: Homo sapiens; experiment: To identify inhibition of the IFN signalling (Jak-Stat) pathway via expression of an eGFP reporter gene under the control of an IFN-stimulated response element (ISRE) containing MxA promoter.; format: functional; settings: 30 µM
[7] = molecular target: T4, Tyrosyl-tRNA synthetase, putative (Trypanosoma cruzi (strain CL Brener)) (UniProt Q4DSP6); experiment: Trypanosoma cruzi tyrosyl tRNA synthetase (TcYRS) _High Tyrosine SOP; format: functional; settings: 30 µM; further: in the data most compounds retested in dose-response had high values
T4 sequence (whole entry): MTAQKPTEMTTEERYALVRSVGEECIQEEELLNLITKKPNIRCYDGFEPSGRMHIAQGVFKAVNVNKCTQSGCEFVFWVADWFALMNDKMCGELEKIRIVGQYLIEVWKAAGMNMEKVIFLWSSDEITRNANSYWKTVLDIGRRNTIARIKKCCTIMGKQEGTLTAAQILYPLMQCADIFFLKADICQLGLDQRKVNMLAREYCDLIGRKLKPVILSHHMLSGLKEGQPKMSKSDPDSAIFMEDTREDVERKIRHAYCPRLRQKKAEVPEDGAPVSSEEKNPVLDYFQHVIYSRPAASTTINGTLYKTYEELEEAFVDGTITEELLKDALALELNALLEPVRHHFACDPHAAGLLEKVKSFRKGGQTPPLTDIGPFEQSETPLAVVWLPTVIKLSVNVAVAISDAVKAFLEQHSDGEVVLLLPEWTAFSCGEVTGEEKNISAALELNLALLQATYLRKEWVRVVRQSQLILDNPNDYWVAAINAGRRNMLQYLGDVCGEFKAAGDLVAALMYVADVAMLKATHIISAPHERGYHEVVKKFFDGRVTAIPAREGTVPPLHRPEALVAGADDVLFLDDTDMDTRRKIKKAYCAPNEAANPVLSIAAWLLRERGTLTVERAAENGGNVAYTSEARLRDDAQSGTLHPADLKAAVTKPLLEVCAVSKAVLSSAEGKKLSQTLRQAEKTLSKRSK

[8] = molecular target: T4, Tyrosyl-tRNA synthetase, putative (Trypanosoma cruzi (strain CL Brener)); experiment: Trypanosoma cruzi tyrosyl tRNA synthetase (TcYRS) SOP; format: functional; settings: 30 µM
[9] = molecular target: Chromo domain-containing protein 1 (Saccharomyces cerevisiae (strain ATCC 204508 / S288c) (Baker's yeast)) (UniProt P32657); experiment: ScCHD-1 Enzyme Inhibition Assay; format: functional; settings: 30 µM; further: in the data most compounds retested in dose-response had high values
Sequence of Chromo domain-containing protein 1 (Saccharomyces cerevisiae (strain ATCC 204508 / S288c) (Baker's yeast)) (P32657 whole entry, the tested form may be a part): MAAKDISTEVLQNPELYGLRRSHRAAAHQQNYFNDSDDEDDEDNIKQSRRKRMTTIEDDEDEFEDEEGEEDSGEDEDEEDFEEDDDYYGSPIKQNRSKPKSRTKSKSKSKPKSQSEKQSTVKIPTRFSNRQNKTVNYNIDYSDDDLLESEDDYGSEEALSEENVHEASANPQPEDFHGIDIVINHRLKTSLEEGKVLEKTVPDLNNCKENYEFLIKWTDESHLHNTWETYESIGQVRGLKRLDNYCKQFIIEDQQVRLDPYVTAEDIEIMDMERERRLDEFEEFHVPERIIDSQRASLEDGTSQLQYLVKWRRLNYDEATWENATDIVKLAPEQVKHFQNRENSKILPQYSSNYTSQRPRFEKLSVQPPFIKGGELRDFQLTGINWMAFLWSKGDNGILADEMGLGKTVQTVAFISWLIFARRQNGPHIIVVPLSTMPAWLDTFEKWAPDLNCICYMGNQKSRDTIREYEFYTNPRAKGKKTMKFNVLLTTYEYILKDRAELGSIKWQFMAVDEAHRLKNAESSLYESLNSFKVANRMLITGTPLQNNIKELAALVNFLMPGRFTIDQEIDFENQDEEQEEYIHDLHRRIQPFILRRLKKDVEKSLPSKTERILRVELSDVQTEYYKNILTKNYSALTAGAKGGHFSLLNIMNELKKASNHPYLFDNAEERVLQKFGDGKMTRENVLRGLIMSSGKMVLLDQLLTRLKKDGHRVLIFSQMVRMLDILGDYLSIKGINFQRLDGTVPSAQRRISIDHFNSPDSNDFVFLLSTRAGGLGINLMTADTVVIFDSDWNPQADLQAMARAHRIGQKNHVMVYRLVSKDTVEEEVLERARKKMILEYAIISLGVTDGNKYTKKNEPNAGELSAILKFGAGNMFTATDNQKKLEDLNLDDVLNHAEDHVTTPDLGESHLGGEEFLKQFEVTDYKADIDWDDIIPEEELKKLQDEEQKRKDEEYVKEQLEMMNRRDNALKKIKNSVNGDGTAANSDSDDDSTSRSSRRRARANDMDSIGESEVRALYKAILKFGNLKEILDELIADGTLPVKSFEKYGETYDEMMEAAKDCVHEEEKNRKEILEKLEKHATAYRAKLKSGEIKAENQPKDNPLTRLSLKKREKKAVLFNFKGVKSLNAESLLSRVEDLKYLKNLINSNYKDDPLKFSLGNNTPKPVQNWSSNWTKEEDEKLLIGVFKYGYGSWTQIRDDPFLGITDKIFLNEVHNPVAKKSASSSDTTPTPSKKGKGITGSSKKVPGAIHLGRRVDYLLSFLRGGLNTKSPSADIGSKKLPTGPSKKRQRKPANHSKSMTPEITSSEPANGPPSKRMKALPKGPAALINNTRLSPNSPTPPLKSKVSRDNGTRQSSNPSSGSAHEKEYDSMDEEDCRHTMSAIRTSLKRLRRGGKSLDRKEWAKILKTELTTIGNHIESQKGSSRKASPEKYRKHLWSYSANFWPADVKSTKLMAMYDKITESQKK

Sequence of Protein translocase subunit SecA (Escherichia coli (strain K12)) (P10408 whole entry): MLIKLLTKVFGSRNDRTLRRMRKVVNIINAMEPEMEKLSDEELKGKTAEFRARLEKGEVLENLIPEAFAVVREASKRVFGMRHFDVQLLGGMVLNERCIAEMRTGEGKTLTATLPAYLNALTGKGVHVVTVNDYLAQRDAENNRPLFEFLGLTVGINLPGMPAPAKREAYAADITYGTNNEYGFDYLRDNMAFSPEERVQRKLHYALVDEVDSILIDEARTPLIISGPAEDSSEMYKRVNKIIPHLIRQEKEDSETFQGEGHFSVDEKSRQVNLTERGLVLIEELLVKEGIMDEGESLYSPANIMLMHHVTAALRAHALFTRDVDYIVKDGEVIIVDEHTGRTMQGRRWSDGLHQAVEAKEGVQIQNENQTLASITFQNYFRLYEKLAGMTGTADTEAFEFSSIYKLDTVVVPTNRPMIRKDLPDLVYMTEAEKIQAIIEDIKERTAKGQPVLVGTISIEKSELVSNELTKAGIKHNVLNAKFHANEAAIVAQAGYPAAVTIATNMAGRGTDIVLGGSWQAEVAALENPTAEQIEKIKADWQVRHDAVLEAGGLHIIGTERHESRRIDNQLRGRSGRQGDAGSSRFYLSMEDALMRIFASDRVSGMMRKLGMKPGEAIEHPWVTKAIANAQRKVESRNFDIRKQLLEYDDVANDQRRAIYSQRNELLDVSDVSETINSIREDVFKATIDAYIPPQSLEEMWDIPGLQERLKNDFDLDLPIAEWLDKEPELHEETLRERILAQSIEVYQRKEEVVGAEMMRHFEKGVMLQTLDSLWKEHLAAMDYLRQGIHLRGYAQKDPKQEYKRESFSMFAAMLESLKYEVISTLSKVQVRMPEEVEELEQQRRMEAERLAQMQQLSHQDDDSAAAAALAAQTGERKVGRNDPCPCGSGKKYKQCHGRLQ
Sequence of Sialic acid-binding Ig-like lectin 9 (Homo sapiens) (Q9Y336 whole entry): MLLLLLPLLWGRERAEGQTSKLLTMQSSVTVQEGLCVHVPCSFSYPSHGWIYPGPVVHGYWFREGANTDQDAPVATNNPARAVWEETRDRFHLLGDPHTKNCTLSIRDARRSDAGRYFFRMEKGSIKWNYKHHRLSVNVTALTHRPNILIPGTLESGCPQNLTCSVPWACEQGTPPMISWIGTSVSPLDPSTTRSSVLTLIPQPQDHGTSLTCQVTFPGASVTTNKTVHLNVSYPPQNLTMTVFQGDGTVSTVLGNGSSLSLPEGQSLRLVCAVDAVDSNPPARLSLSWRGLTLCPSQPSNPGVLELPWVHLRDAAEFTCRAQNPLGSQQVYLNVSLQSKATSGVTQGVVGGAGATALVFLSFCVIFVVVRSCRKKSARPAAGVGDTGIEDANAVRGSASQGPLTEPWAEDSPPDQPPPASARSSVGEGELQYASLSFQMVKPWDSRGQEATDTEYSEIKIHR

| SMILES | Percent Effect [1] | Percent Effect [2] | Percent Effect [3] | Percent Effect [4] | Percent Effect (Trypanosoma cruzi) | Percent Effect [5] | Percent Effect [6] | Percent Effect (Homo sapiens) | Percent Effect [7] | Percent Effect [8] | Percent Effect [9] |
| --- | --- | --- | --- | --- | --- | --- | --- | --- | --- | --- | --- |
| COc1cccc(NC(=O)N(CCO)Cc2ccsc2)c1 | -3.38% | -6.94% | 1.15% | -5.41% | -4.96% | -4.42% | 12.3% | 11.8% | 3.16% | 5.13% | -4.52% |
| CCOCC(O)CN1CCN(C(=O)c2cccc(F)c2)CC1 (configuration not stated) | -1.53% | 2.7% | -2.77% | -2.18% | 7.92% | -2.86% | 5.17% | 13.8% | 0.529% | -9.76% | -2.68% |
| Cc1cnn(CC2CCCCN2CC(=O)NCc2ccccn2)c1 (configuration not stated) | -2.64% | -2.63% | 6.62% | 0.337% | 7.11% | -1.18% | 17.4% | -2.67% | 5.32% | 5.2% | -0.694% |
| O=C(O)[C@@H]1CN(C(=O)c2ccc3[nH]nnc3c2)C[C@H]1c1cccc(F)c1 | -4.68% | 11% | -5.72% | 8.16% | 6.94% | -3.99% | 12.6% | 3.52% | 4.17% | 8.64% | -2.47% |
| CCn1cnnc1C1CCN(C(=O)c2cnc(C3CC3)s2)CC1 | -2.76% | 17.7% | -5.9% | 9.8% | 0.85% | -2.28% | 3.52% | -10.4% | 6.4% | 13.9% | -4.8% |
| CC(C)(CNC(=O)CCOc1cccc(F)c1)C(N)=O | -1.29% | 7.89% | 1.89% | 3.39% | -7.14% | 3.06% | 10.5% | 12% | 5.39% | 12.2% | -1.57% |
| CN1CCN(C(=O)CC2CCN(CCc3ccccn3)CC2)CC1 | -2.81% | 5.2% | 3.53% | 5.15% | 5.58% | 4.84% | 3.48% | 9.07% | 6.67% | 18.8% | -17.3% |
| CN(C)C(=O)COC1COC2(CCN(S(C)(=O)=O)CC2)C1 (configuration not stated) | 0.201% | 13.5% | 1.81% | -7.02% | -1.47% | 9.87% | 18.1% | -9.56% | 4.32% | 12.8% | -1.01% |
| CC(=O)Nc1nc(C2CCN(C(=O)c3cccnc3)CC2)cs1 | -6.73% | 21.3% | 0.538% | 3.28% | 2.36% | -2.56% | 12.1% | 5.76% | 5.32% | 19.2% | -2.51% |
| CNS(=O)(=O)c1cccc(CNc2cc(C(F)(F)F)ccn2)c1 | -7.14% | 5.41% | 12.6% | -1.96% | -6.13% | 5.21% | 0.54% | 38.2% | 4.43% | 3.7% | -1.45% |
| COCCN1CCC(N(Cc2noc(C3CC3)n2)C(C)=O)C1 (configuration not stated) | -2.54% | 13.5% | -5% | -6.65% | -5.11% | -0.924% | 18.3% | 20.9% | 0.99% | 11% | -8.27% |
| O=C(N1CCOCC1)N1CCc2ncnc(NC3CC3)c2CC1 | -0.799% | 0% | 6.99% | -5.96% | -7.81% | 6.67% | 19.2% | 19.9% | 0.99% | 6.1% | 0.83% |
| Cc1nc(CCNC(=O)C2CC(=O)N(C(C)(C)C)C2)sc1C (configuration not stated) | -4.83% | 0% | -1.25% | 5.84% | -1.19% | -3.59% | 8.82% | -0.947% | 5.21% | 11.1% | -3.8% |
| N#Cc1ccc(CN2CCN(C(=O)C3CCC3)[C@@H]3CS(=O)(=O)C[C@@H]32)cc1 | -4.22% | 5.2% | 3.66% | 3.04% | -5.61% | -20.7% | 8.98% | 14.4% | 4.3% | 8.64% | -1.71% |
| Cn1cc(CCNC(=O)NC2CCS(=O)(=O)C2)cn1 (configuration not stated) | -5.97% | -1.39% | -3.17% | -1.6% | -4.57% | -0.442% | 11.8% | -0.804% | 0% | 5.13% | -1.44% |
| CCN1C(=O)C2(CCOCC2)c2cc(NC(=O)c3ccco3)ccc21 | -4.08% | 18.2% | -1.2% | 14.7% | 3.64% | -11% | 9.98% | 14.7% | 5.38% | 11.1% | 3.7% |
| Cc1ccc(OCCC(=O)NC2CCc3nccn3C2)cc1 (configuration not stated) | -6% | 0% | 7.39% | 1.52% | -1.07% | -13% | 17.6% | -12.9% | 5.32% | 13% | -2.38% |
